The whole screen tested about 44,000 compounds, of which about 370 (0.84%) were called active. No rule for the calls is given here. For the sample, actives were picked, then their nearest neighbours and some compounds at random.
assay: compounds raising algal triacylglycerol storage – qHTS, Chlamydomonas reinhardtii, primary screen (AID 1159537); conditions: Chlamydomonas reinhardtii TAG, Nile Red fluorescence, 72 h; screened at 10 µM (by protocol);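 also: hits raise Nile Red signal meaning more stored TAG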

| SMILES | outcome |
| --- | --- |
| COc1ccc(C2C(=C(O)c3ccc(C)cc3)C(=O)C(=O)N2c2ccccn2)cc1 (stereo not given) | inactive |
| Cc1ccc(N2CCN(C3CCCCCC3)CC2)cc1 | active |
| O=C(Nc1ccccc1)Nc1ccccc1C(=O)N1CCOCC1 | active |
| O=C(NCc1cccnc1)C(CCO)Sc1nc2sc3c(c2c(=O)[nH]1)CCCC3 (stereo not given) | inactive |
| Cc1cccc(OCC(=O)Nc2cc(-c3nc4ncccc4o3)ccc2C)c1 | inactive |
| O=[N+]([O-])c1ccccc1/C=C/CN1CCN(C/C=C/c2ccccc2)CC1 | inactive |
| CCC1CCC(N2CCN(CC)CC2)CC1 (stereo not given) | active |
| CC(C)COc1ccc(C(=O)Nc2ccc([N+](=O)[O-])cc2Cl)cc1 | inactive |
| COc1ccccc1N1CCN(S(=O)(=O)c2cccc3cccnc23)CC1 | inactive |
| Nc1cc(-c2ccccc2)nn1-c1ccccc1 | inactive |
| COc1ccc(C(=O)NCCCN2CCOCC2)cc1Br | inactive |
| CN(C)CCNC(=O)c1ccc(Cl)cc1 | inactive |
| O=C(Nc1ccccc1)N1CCN(Cc2ccccc2)CC1 | inactive |
| NCCNc1ccc([N+](=O)[O-])c(N2CCCCC2)c1 | inactive |
| O=C(NCc1cccnc1)C(O)(c1ccccc1)c1ccccc1 | inactive |
| COc1ccc(Cl)cc1NC(=O)CSc1nc2ncccc2[nH]1 | inactive |
| Fc1ccccc1OCCN1CCCC1 | inactive |
| NC(=O)c1ccc(NC(=O)C(Sc2ccccc2)c2ccccc2)cc1 (stereo not given) | inactive |
| O=C(NCCCN1CCOCC1)c1ccccc1Br | inactive |
| COc1ccc(C(=O)N2CCC(C(=O)Nc3ccc(OCc4ccccc4)cc3)CC2)cc1 | inactive |
